# Reference: PubChem BioAssay AID463173 (ICCB-Longwood Screening Facility, Harvard Medical School, 2010)
# The campaign covered roughly 52,000 compounds. About 4,300 (8.3%) were called active. Rule as the data show it: active = survival mostly below about 52% (no sharp cut-off); inactive = mostly above about 56%. The list comes from a sample in which actives are over-represented; it also holds similar structures and randomly drawn compounds.
# System: DeltatarO mutant
# Experiment: growth inhibition of S. aureus wild type versus tarO mutant, primary screen, teichoic acid synthesis inhibitors, RN4220, OD600 (AID 463173)
# Details: OD600, 18 h, stronger effect = lower value, screened at 18.75 µg/mL (by protocol)
row,SMILES,survival
1,COc1ccc(C(=O)NCCc2nc3ccccc3[nH]2)cc1,127% (inactive)
2,O=C(C1CCN(c2ncnc3c2nc2n3CCCCC2)CC1)N1CCN(c2ccccc2)CC1,72% (inactive)
3,COc1ccccc1NC(=O)c1ccc2c(Cl)c3c(nc2c1)CCCC3,15% (active)
4,CCOc1ccc(N2CC(c3nc4ccccc4n3CCOc3ccccc3)CC2=O)cc1 (stereo not given),33% (active)
5,CCC(C(=O)Nc1cc(OC)ccc1OC)n1nc(-c2ccccc2)c2c(c1=O)CCCC2 (stereo not given),35% (active)
6,CCc1ccc(S(=O)(=O)c2nnn3c2nc(N2CCCC(C)C2)c2cc(Cl)ccc23)cc1 (stereo not given),63% (inactive)
7,Clc1cccc(-c2nnc(CN3CCN(c4ccccn4)CC3)o2)c1,82% (inactive)
8,CC1CN(C(=O)CCC(=O)NCc2cccs2)c2cc(Cl)ccc2O1 (stereo not given),84% (inactive)
9,COc1ccc(NC(=O)c2c(NC(=O)c3cccc(C)c3)sc3c2CCCC3)cc1,75% (inactive)
10,CN(C)c1ccc(CNC(=O)CCCN2C(=O)CCn3nc(-c4cccn4C)cc32)cc1,73% (inactive)
11,CCCC(=O)Nc1cccc(-c2nc3ncccc3o2)c1,66% (inactive)
12,CN1CCN(Cc2nnnn2CC2CCCO2)CC1 (stereo not given),95% (inactive)
13,COc1ccc2c(c1)c1c(c(=O)n(Cc3ccccc3)c(=O)n1CC(=O)NCc1ccccc1Cl)n2C,72% (inactive)
14,CC(C)c1ccc(NS(=O)(=O)c2ccc3[nH]cc(C(=O)NC4CCCCC4)c(=O)c3c2)cc1,14% (active)
15,COc1cccc(CNC(=O)C(=O)NCC(c2ccco2)S(=O)(=O)c2cccs2)c1 (stereo not given),94% (inactive)
16,Cc1ccc(-c2nc(CNC(=O)Nc3ccccc3)c(C)o2)cc1,71% (inactive)
17,Cc1ccc(Nc2c(-c3cccnc3)nc3ccc(Cl)cn23)cc1,83% (inactive)
18,O=C(C1CC2c3ccccc3C1c1ccccc12)N1CCOCC1 (stereo not given),86% (inactive)
19,Oc1cc2ccsc2c2ccccc12,9% (active)
20,Cc1cc(S(=O)(=O)N(C)Cc2ccccc2)ccc1-n1cnnn1,81% (inactive)
21,COc1cc(NC(=O)c2noc3c2CC(C)CC3)c(OC)cc1Cl (stereo not given),69% (inactive)
22,COc1ccc(-c2cc(C)no2)cc1S(=O)(=O)N1CCc2ccccc21,67% (inactive)
23,Cc1ccc(Cl)cc1-n1c(=O)c2sc3ccccc3c2n(CC(=O)NC2CCCCC2)c1=O,77% (inactive)
24,O=C(NCc1ccccc1)c1ccc2c(c1)CCN2S(=O)(=O)c1ccc(Cl)cc1,73% (inactive)
25,CC(=O)N1c2c(cc(Br)cc2S(=O)(=O)NCc2ccccc2Cl)CC1C (stereo not given),46% (active)
26,Cc1ccc(OCCCn2c(CCNC(=O)C3CCCCC3)nc3ccccc32)c(C)c1,64% (inactive)
27,COc1ccccc1NC(=O)CSC1=Nc2ccccc2C2=NC(CC(=O)NCCc3ccccc3)C(=O)N12 (stereo not given),85% (inactive)
28,Cc1nc2ccn(Cc3cccs3)c(=O)c2cc1C(=O)NCc1ccc(Cl)cc1,49% (inactive)

row,SMILES,survival
1,Cc1nc2c(-c3ccc(F)cc3)c(C)nn2c(C)c1CCC(=O)NCc1ccc(F)cc1,78% (inactive)
2,CC1=C(C(=O)Nc2ccc(C)cc2C)C(c2cccn2C)n2ncnc2N1 (stereo not given),91% (inactive)
3,CCOC(=O)c1ccc(NC(=O)c2c(NCc3sccc3C)sc3c2CCCCC3)cc1,78% (inactive)
4,O=C(Nc1cccc(C(F)(F)F)c1)c1ccc2snnc2c1,111% (inactive)
5,Cc1ccc(C(C(=O)NC2CCCCC2)N(C(=O)C2COc3ccccc3O2)c2ccc3c(c2)OCO3)o1 (stereo not given),77% (inactive)
6,COc1ccc(OC)c(NC(=O)c2ccc3c(c2)c(C)c(C)n3Cc2ccc(F)cc2)c1,122% (inactive)
7,CCOc1ccccc1-c1nc(-c2ccc(-c3ccccc3)nc2OCC)no1,4% (active)
8,Nc1c(C(=O)Nc2ccccc2)sc2nc3c(cc12)CN(Cc1ccccc1)CC3,63% (inactive)
9,Cc1c(C(=O)N2CCC(C)CC2)c(S(=O)(=O)Nc2ccc(OC(F)(F)F)cc2)c(C)n1C,91% (inactive)
10,CCc1ccc(Cn2c(CNS(=O)(=O)c3ccc4c(c3)CCCC4)nc3cccnc32)cc1,102% (inactive)
11,COc1ccc(S(=O)(=O)N2CCC(C(=O)NC(C)c3ccccc3)CC2)cc1 (stereo not given),79% (inactive)
12,O=C(O)c1ccccc1SC1CC(=O)N(Cc2ccccc2)C1=O (stereo not given),81% (inactive)
13,COc1ccc(-c2nc3ccccc3n2Cc2ccc(Cl)cc2)cc1,6% (active)
14,Cc1ccc(C)c(NC(=O)c2nc(S(C)(=O)=O)ncc2N(Cc2ccc(C(C)(C)C)cc2)Cc2ccco2)c1,55% (active)
15,Cc1c2cnn(CC(=O)N3CCN(c4ccccc4)CC3)c(=O)c2c(C)n1Cc1ccc(F)cc1,67% (inactive)
16,COc1ccccc1-c1nc2cc(NC(=O)c3ccccc3Cl)ccc2o1,61% (inactive)
17,CCC(=O)Nc1ccc2nc(C3CC3)n(Cc3ccc(Cl)cc3)c(=O)c2c1,111% (inactive)
18,Cc1cc(OC(C)C(=O)Nc2cccc(-c3nc4ccccc4o3)c2)cc(C)c1Cl (stereo not given),46% (active)
19,CCOc1ccc(NC(=O)CSc2ccc3ccccc3n2)cc1,67% (inactive)
20,COc1ccccc1N1CCN(c2ncnc3c2cnn3-c2cccc(Cl)c2)CC1,-2% (active)
21,CCCOc1ccc(Oc2nc(NCC(C)C)nc(N3CCOCC3)n2)nn1,74% (inactive)
22,Cc1cccc(OCCCCn2c(C3CC(=O)N(c4ccc(C)cc4C)C3)nc3ccccc32)c1 (stereo not given),47% (inactive)
23,Cc1cc(Sc2ccc(Cl)cc2)nc2ccccc12,45% (inactive)
24,CCCCSc1nnc2c(n1)OC(C)N(C(C)=O)c1ccccc1-2 (stereo not given),154% (inactive)
25,COc1cccc(CC(=O)Nc2ccc(-c3nc4ccccc4s3)cc2)c1,0% (active)
26,COc1ccc(Cl)cc1NC(=O)CN1Cc2ccccc2C1=O,100% (inactive)
27,Cc1ccccc1Nc1c(-c2c[nH]c3ccccc23)nc2ccccn12,69% (inactive)
